PubChem BioAssay AID434973 (Sanford-Burnham Center for Chemical Genomics, 2010)
Hit rate of the full screen: of about 330,000 compounds, about 4,900 (1.5%) were called active. The entries come from a sample that favours actives as a whole. A number with no mark means an inactive call.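 How the source made its calls: active means inhibition above about 50% at the single test dose (limit read from the data); inactive means the rest.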

biological target: Sentrin-specific protease 7 (Homo sapiens) (UniProt Q9BQF6); assay: SENP7 protease inhibitors, primary screen, biochemical, luminescence, uHTS (AID 434973); conditions: recombinant SENP7, Z-RLRGG-aminoluciferin luminescence, 40 min; at 5 µM; stronger effect = higher value;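 further: plate controls were DMSO with enzyme for no effect and no enzyme buffer wells for full effect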

Row | SMILES | inhibition
1 | CCOC(=O)c1c(N)n(CCN2CCOCC2)c2nc3ccccc3nc12 | 0.976%
2 | CCOC(=O)c1c(N)n(Cc2ccccc2)c2nc3ccccc3nc12 | 13%
3 | NCC(O)c1ccc(O)cc1 (stereo not given) | -7.28%
4 | COc1cc(Cn2c(N)c(C(=O)NCc3ccco3)c3nc4ccccc4nc32)cc(OC)c1OC | 80.7% (active)
5 | COc1cccc(-c2nc3ccc(N4CCN(C)CC4)cc3[nH]2)c1 | 57.6% (active)
6 | Cc1nc2ccc(N3CCN(C)CC3)cc2nc1C | -4.82%
7 | Cc1ccc(C)c(NC2=NCCCS2)c1 | 5.92%
8 | COc1ccc(N=Cc2c(O)n(C)c(=O)[nH]c2=O)cc1 | 22.6%
9 | CN1CCN(c2cc(N3CCNCC3)ccc2[N+](=O)[O-])CC1 | 6.98%
10 | CCOC(=O)C(O)(c1ccc(N)c(OC)c1)C(F)(F)F (stereo not given) | 3.48%
